About 1,700 (0.53%) of roughly 320,000 compounds were called active.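 How the source made its calls: active means inhibition above the campaign mean of all compounds plus 3 SD (cut at about 26% in these data); inactive means the rest.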 The list comes from a sample in which actives are over-represented; it also holds similar structures and randomly drawn compounds.

Chain of Protein phosphatase methylesterase 1 (Homo sapiens) (Q9Y570 whole entry, looked up): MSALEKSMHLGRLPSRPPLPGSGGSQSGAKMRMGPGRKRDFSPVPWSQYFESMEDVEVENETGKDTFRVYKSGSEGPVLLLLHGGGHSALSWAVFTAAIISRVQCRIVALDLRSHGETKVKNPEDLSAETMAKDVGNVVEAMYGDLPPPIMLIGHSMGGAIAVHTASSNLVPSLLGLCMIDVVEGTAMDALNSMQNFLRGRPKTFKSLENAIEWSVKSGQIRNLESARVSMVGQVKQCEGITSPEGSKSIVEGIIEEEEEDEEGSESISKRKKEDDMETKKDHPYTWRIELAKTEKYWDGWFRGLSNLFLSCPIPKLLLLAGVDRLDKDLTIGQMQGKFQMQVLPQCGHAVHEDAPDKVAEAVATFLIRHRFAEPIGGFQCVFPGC

This test concerns the target Protein phosphatase methylesterase 1 (Homo sapiens) (UniProt Q9Y570). Nature of the test: PME-1 inhibitors via competitive probe labeling, primary screen, biochemical, fluorescence polarization, FP-Rh probe, HTS (AID 2130).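 Further: competitive labeling of PME-1 active site by serine hydrolase directed probe; 0% = PME-1 with DMSO and 100% = wells lacking PME-1 enzyme; inhibitors block probe labeling so polarization falls and inhibition rises.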 The note with it: recombinant PME-1, FP-Rh probe fluorescence polarization; at 5.9 µM; stronger effect = higher value. (In general: Polarisation of emitted light reports the rotation of a fluorescent probe.)
By inhibition is commonly meant the relative decrease from the control value, in per cent. Take `O=c1c2sccc2nc(SCc2cc(=O)n3ccccc3n2)n1-c1ccc(Br)cc1`: the inhibition was 6.68% (inactive).

Consider `N#Cc1c(C(F)(F)F)cc(-c2cccs2)nc1N1CCCCC1`, for which the inhibition was 2.44% (inactive).

For the molecule `Cc1c(C(=O)N2CCCC2)c(S(=O)(=O)NCC(C)c2ccccc2)c(C)n1C` (stereo unspecified), the inhibition is 4.76% (inactive).

Take `Cc1ccc(-c2ccnc3[nH]n(-c4ccccc4)c(=O)c23)cc1`: the inhibition was -2.99% (inactive).

`COC(C(=O)Nc1ccc(C(C)=O)cc1)c1ccccc1` (stereo unspecified): the inhibition is -5.79% (inactive).

As to `CCOC(=O)c1ccc(NC(=O)c2cc(=O)[nH]c3ccccc23)cc1`, the inhibition was -7.83% (inactive).

On to `COc1cccc(NC(=O)Nc2nnc(N3CCCCC3C)s2)c1` (stereo unspecified), for which the inhibition was 43.8% (active).

As for `Cc1cc(OC(=O)c2ccc(OC(C)C)cc2)c([N+](=O)[O-])c(=O)[nH]1`, the inhibition is -4.45% (inactive).

With `COc1ccc(CC(=O)NC2CCSc3ccccc32)cc1OC` (stereo unspecified), the inhibition was 8.44% (inactive).

`CCOc1[nH]n(-c2ccc(Cl)cc2)c(=O)c1C=Nc1ccc(O)cc1`: the inhibition was 14.7% (inactive).

On to `Cc1ccc(Nc2nc(-c3ccc(O)cc3O)cs2)nc1`, for which the inhibition was 29% (active).

On to `Oc1c(Cl)cc(Cl)c(Cl)c1Cc1c(O)c(Cl)cc(Cl)c1Cl`, for which the inhibition is 27% (active).

With `Cc1ccc(N(C(=O)C(F)(F)F)C(C(=O)NC2CCCCC2)c2ccncc2)cc1C` (stereo unspecified), the inhibition is 3.24% (inactive).

`COC(=O)COc1ccc2c(c1C)O/C(=C\c1ccco1)C2=O`: the inhibition is -9.46% (inactive).

For `COc1ccc2nc(NC(=O)c3ccc(Br)s3)sc2c1`, the inhibition is -12.8% (inactive).

As for `O=C(NNc1c2ccccc2nc2ccccc12)c1cc2ccccc2cc1O`, the inhibition was 76.5% (active).

In the case of `CC1CCC(NC(=O)CN(C)S(=O)(=O)c2ccc3c(c2)c(=O)n(C)c(=O)n3C)CC1` (stereo unspecified), the inhibition was 0.21% (inactive).

Consider `CCOC(=O)c1c(N)sc(C(C)=O)c1C`, for which the inhibition is 3.77% (inactive).

With `CCOc1ccc2nc(NC(=O)CSc3nc4c(c(=O)n(C)c(=O)n4C)n3CC)sc2c1`, the inhibition is 1.27% (inactive).

Turning to `Cc1cc(C)cc(NC(=S)NCc2ccc(F)cc2)c1`, the inhibition is 7.45% (inactive).

Regarding `COC(=O)[C@H](C)NC(=O)Nc1ccc(OC(F)(F)F)cc1`, the inhibition was 0.46% (inactive).

Consider `COc1ccc(NC(=O)CCNC(=O)Cn2cnc3sc4c(c3c2=O)CCCC4)cc1OC`, for which the inhibition was -4.87% (inactive).

As to `CCCCCCC(=O)Nc1nc(C)c(-c2csc(Nc3cc(Cl)ccc3OC)n2)s1`, the inhibition is 13.6% (inactive).

On to `FC(F)(F)c1nc2ccccc2nc1N/N=C/c1ccc(Cl)cc1`, for which the inhibition is 2.4% (inactive).

Turning to `CS(=O)(=O)N(CC(=O)Nc1ccc(F)cc1F)c1cccc([N+](=O)[O-])c1`, the inhibition was -2.56% (inactive).

As to `Cc1ccc(NC(=O)Cc2nnc(SCC(=O)Nc3nncs3)n2C)cc1`, the inhibition was 5.14% (inactive).

`COc1cccc(C(=O)Nc2nnc(S(=O)(=O)N3CCCCC3)s2)c1`: the inhibition was -0.5% (inactive).

In the case of `Cc1cccc(-c2nc(Nc3ccc(O)cc3)c3ccccc3n2)c1`, the inhibition was 30.6% (active).

For `N=c1n(CCc2ccccc2)c2ccccc2n1Cc1ccccc1F`, the inhibition was -11% (inactive).

On to `Cc1ccc(Cl)c(OCC(=O)N2CCc3ccccc3C2)c1`, for which the inhibition is 2.04% (inactive).

As to `CCc1cccc(CC)c1NC(=O)COc1ccccc1C(=O)c1cc(C#N)c(=O)n(C2CCCCC2)c1`, the inhibition was 26.5% (active).

On to `Cc1ccc(-c2csc(-c3c[nH]c4ccccc34)n2)cc1`, for which the inhibition is 27.5% (active).

Turning to `COc1ccccc1OCCn1c(SCC(N)=O)nc2ccccc21`, the inhibition is -4.12% (inactive).

In the case of `CCC(=O)c1ccc(OCC(=O)Nc2ccc3nc(C)sc3c2)cc1`, the inhibition is -15.4% (inactive).

As for `CCOC12CC(C)(C)CC(C)(CC3=C1C(=O)CC(C)(C)C3)C2` (stereo unspecified), the inhibition was 2.34% (inactive).

On to `CC(C)c1c(C(=O)N/N=C/c2ccccc2C(=O)O)nnn1-c1nonc1N`, for which the inhibition is 3.05% (inactive).

Consider `COc1ccc2nc(Nc3nc4cc5c(cc4s3)OCCO5)sc2c1`, for which the inhibition was 92.8% (active).

Take `O=S(=O)(NCCc1ccc(Cl)cc1)c1cccs1`: the inhibition was 6.08% (inactive).

In the case of `Clc1ccc(Nc2nc(-c3cccs3)cs2)nc1`, the inhibition was 14.9% (inactive).

As to `Cn1nccc1NC(=O)Nc1ccc(OC(F)(F)F)cc1`, the inhibition is 8.73% (inactive).

In the case of `CC(C)(C)OC(=O)NNc1c2ccccc2nc2ccccc12`, the inhibition is 17.6% (inactive).

As for `CCN=C1S/C(=C\c2cc(Br)ccc2OCC(=O)OCC)C(=O)N1CC`, the inhibition is 3.9% (inactive).

Regarding `O=C(CN1C(=O)NC2(CCCCC2)C1=O)NCCc1c[nH]c2ccccc12`, the inhibition was 1.73% (inactive).

As for `CCCOc1ccc(CNC(=O)C2CCN(c3nn4c(=O)cc(C)nc4s3)CC2)cc1`, the inhibition is -0.67% (inactive).

As for `CCCN(C(=O)CSc1nnnn1C)c1c(N)n(Cc2ccccc2)c(=O)[nH]c1=O`, the inhibition is 0.95% (inactive).

Consider `CCCCCCC(=O)Nc1nc(C)c(-c2csc(Nc3cccc(OC)c3)n2)s1`, for which the inhibition was 16.8% (inactive).

In the case of `Cc1ccc(NS(=O)(=O)c2ccc(N/N=C/c3ccccc3OCC(=O)O)c([N+](=O)[O-])c2)c(C)c1`, the inhibition was 78.2% (active).

Take `COc1cc(/C=N\Nc2nc(-c3cccs3)c(NC(C)=O)s2)ccc1O`: the inhibition is 7.62% (inactive).

As for `CONC(=O)c1cc(OCC(F)(F)F)ccc1OCC(F)(F)F`, the inhibition was -6.8% (inactive).

With `COc1ccc(CN2CCCC(C(=O)c3ccc(Cl)cc3)C2)cc1Cn1cncn1` (stereo unspecified), the inhibition was 4.9% (inactive).

In the case of `FC(F)(F)c1cccc(-c2nc(COc3ccc(Cl)cc3Cl)no2)c1`, the inhibition is -0.04% (inactive).

Regarding `COc1ccccc1-c1sc2ccccc2c1-c1ccc(C(C)=O)cc1`, the inhibition is 33.6% (active).

As to `CCCOc1ccc(CN(CCO)CCO)cc1C(=O)OC`, the inhibition was 1.19% (inactive).

As for `O=C(Nc1ccc(OC(F)(F)F)cc1)c1ccc2c(c1)no[n+]2[O-]`, the inhibition is 32% (active).

Consider `Cc1ccc2nc(SCC(=O)N3CCN(c4ccccc4)CC3)nc(=O)n2c1`, for which the inhibition was 11.8% (inactive).

Turning to `COc1ccccc1C(=O)NC(CCSC)C(=O)NNC(=O)c1ccccc1C` (stereo unspecified), the inhibition was -6.59% (inactive).

Take `Cc1cc(C(=O)OCC(=O)Nc2ccc(F)c(F)c2)c(C)o1`: the inhibition was -2.42% (inactive).

With `Cc1cccc(Nc2nc(-c3ccccc3)cs2)n1`, the inhibition was 9.05% (inactive).

`CCC(C)(C)N=C(NC#N)Nc1cccnc1`: the inhibition was -2.16% (inactive).

With `COC(=O)c1ccc(CN2C(=O)NC(c3ccccc3)(c3ccccc3)C2=O)o1`, the inhibition is 0.13% (inactive).

Take `CCN1CCN(C(=O)Cn2nc(C)n3c(cc4c(OC)cccc43)c2=O)CC1`: the inhibition was -4.63% (inactive).

Take `CSCCC(NS(=O)(=O)/C=C/c1ccccc1)C(=O)N1CCC(C)CC1` (stereo unspecified): the inhibition is 6.82% (inactive).

On to `COc1ccc(CN(C(=O)CSc2nnc(-c3ccc(OC)c(OC)c3)o2)c2ccc(F)cc2)cc1`, for which the inhibition was -0.21% (inactive).

As for `COc1ccccc1N1CCN(/N=C/c2ccc(O)cc2O)CC1`, the inhibition is 2.94% (inactive).

Take `CCOC(=O)C1Sc2[nH]c(=O)sc2C(c2ccc(Cl)cc2)C1C(=O)OCC` (stereo unspecified): the inhibition is 9.44% (inactive).

On to `CC(C)CCOc1ccc(C(=O)C[N+]2(C)CCOCC2)cc1`, for which the inhibition was 1.1% (inactive).

With `CCOc1cc(/C=N/NC(=O)c2cc(-c3ccccc3)nc3ccccc23)ccc1O`, the inhibition was -7.58% (inactive).

As to `COc1ccccc1-c1c(C)nn2c(C)c(C(C)=O)cnc12`, the inhibition was -0.93% (inactive).

As for `Cc1cccc(C)c1NC(=S)N1CCCCCC1`, the inhibition was -3.93% (inactive).

Consider `CN(Cc1ccccc1)C(=O)c1ccc(NC2=NC3CS(=O)(=O)CC3S2)cc1` (stereo unspecified), for which the inhibition was 0.07% (inactive).

As to `COc1ccc(CNC(=O)COc2ccccc2C(=O)c2cnn(-c3ccccc3)c2)cc1OC`, the inhibition was -5.4% (inactive).

Regarding `Cc1ccc(-c2csc(-c3cc(C)on3)n2)cc1`, the inhibition was -0.04% (inactive).

On to `O=C(NCCCN1CCCCC1)C1CC(=O)N(CCc2ccccc2)C1` (stereo unspecified), for which the inhibition is 0.2% (inactive).

Regarding `CCOC(=O)c1nc(Nc2ccc(C(=O)OC)cc2)c2ccccc2n1`, the inhibition is -3.8% (inactive).

For the molecule `Cc1ccc(Cn2nnc3c(=O)[nH]c(C4CCN(S(=O)(=O)/C=C/c5ccccc5)CC4)nc32)cc1`, the inhibition is 31.4% (active).

On to `CCCCCN(C(=O)CCC(=O)OCCOc1ccc(OC)cc1)c1c(N)n(CCCC)c(=O)[nH]c1=O`, for which the inhibition was -1.09% (inactive).

`COc1cc2ccccc2cc1C(=O)Nc1ccc(NC(=O)c2cccs2)cc1`: the inhibition was -34% (inactive).

`CCO[C@H]1OC(C(=O)N2CCN(Cc3ccccc3)CC2)=C[C@@H](c2cn(C(C)=O)c3ccccc23)[C@@H]1CCCO`: the inhibition was 10.4% (inactive).

`Nc1nonc1-n1nnc(C(=O)N/N=C/C2CCCCC2)c1-c1ccccc1`: the inhibition is 2.24% (inactive).

Take `N#CCCN(C(=O)COC(=O)C1CCN(c2ccc(C(F)(F)F)cn2)CC1)c1ccc(F)cc1`: the inhibition was 1.79% (inactive).

Regarding `COc1ccc(C(=O)CC(=O)C(=O)Nc2cc([N+](=O)[O-])ccc2OC)cc1`, the inhibition was -2.97% (inactive).

For the molecule `COC/C=C/C1=CC2=CC(=O)C(C)(OC(=O)CCC(=O)OC)C(=O)C2=CO1` (stereo unspecified), the inhibition was -1.35% (inactive).

With `COc1cc(OC)cc(C(=O)NNC(=O)CCOc2ccccc2OC)c1`, the inhibition is -2.05% (inactive).

Turning to `COc1cccc(N2CCN(CC(=O)Nc3ccnn3C3CCCC3)CC2)c1`, the inhibition was 0.47% (inactive).

Regarding `COc1cc(NS(=O)(=O)c2ccc(NC(=O)c3ccc([N+](=O)[O-])cc3)cc2)ncn1`, the inhibition is 4.2% (inactive).

In the case of `Oc1ccc(N=Cc2c(O)ccc3ccccc23)cc1`, the inhibition was 52.4% (active).

Consider `O=S(=O)(NC1CCCC1)c1ccc(-n2cnnn2)cc1`, for which the inhibition is -6.91% (inactive).

`CCc1noc(C)c1C(=O)Nc1nc2ccc(OC)cc2s1`: the inhibition was 2.67% (inactive).

As to `O=S(=O)(Nc1ccccc1Cl)c1cccc2nsnc12`, the inhibition was -1.38% (inactive).

As for `COc1ccc(C(=O)OC(C)C(=O)NC2CCCC2)cc1S(=O)(=O)N1CCOCC1` (stereo unspecified), the inhibition is 2.8% (inactive).

Turning to `Cc1cc(NC(=O)COc2ccccc2C#N)no1`, the inhibition was -1.79% (inactive).

With `Cc1ccc(S(=O)(=O)n2cnc3ccccc32)c(C)c1`, the inhibition was -0.58% (inactive).

`COCCNC(=O)c1ccccc1NS(=O)(=O)c1ccc(C)c([N+](=O)[O-])c1`: the inhibition is -1.62% (inactive).

Take `O=C(Nc1ccnn1C1CCN(Cc2cccc(OCCO)c2)CC1)C1CCCC1`: the inhibition was 4.32% (inactive).

With `Nc1nc(CC(=O)CSc2ccc(Cl)cc2)nc(Nc2ccc(F)cc2)n1`, the inhibition is 0.37% (inactive).

For the molecule `CCOC(=O)[C@H]1CCC[C@@H](NS(=O)(=O)c2ccc(NC(C)=O)cc2)C1`, the inhibition is 1.52% (inactive).

The values are drawn from PubChem BioAssay AID2130 (The Scripps Research Institute Molecular Screening Center, 2009).
